# Screens deposited in PubChem BioAssay by National Center for Advancing Translational Sciences (NCATS).
# An excerpt weighted towards active compounds, which were near 19% of everything screened.
# IL1B secr inh: blocks inflammasome-driven IL-1 beta release | THP-1 LPS/ATP IL-1B secretion, AlphaLISA, 16 h; active compounds read low | activity change, % at 57.5 µM | 360,000 tested, 4.7% active; in the data active means activity change below about -50%; inconclusive means mostly about -30% to -49%; further: on the % scale 0 is the no-effect control and ±100 the full control effect
#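 THP-1 cells pretreated 1 hr with compounds (up to 57.5 uM final), then stimulated with LPS (250 ng/mL final) plus ATP (1.25 mM final); secreted IL-1B measured by AlphaLISA after 16 hr, decreased signal indicating inhibition.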
# TDP1 cell noCPT: qHTS for Inhibitors of human tyrosyl-DNA phosphodiesterase 1 (TDP1): qHTS in cells in absence of CPT. AID 686978, 2013. DT40 Tdp1-/- hTDP1 cells, no CPT, ATP luminescence, 48 h. 420,000 tested, 15% active. Potency, µM (highest dose often 46.2 µM), without a hit: at the top dose activity change, negative = growth inhibition, usual class: inhibitors; further: potency means the concentration at half of the fitted maximal effect; on the % scale 0 is the no-effect control and ±100 the full control effect; nearly all actives have a fitted effect of over 55% in size
#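 Cells were dispensed at 400 per well, compounds added by pin tool, plates incubated ≥48 hr at 37 °C, then CellTiter-Glo added for 30 min at room temperature before luminescence reading. Line: DT40 Tdp1-/- complemented with hTDP1; camptothecin omitted.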
# DT40 TDP1 CPT: DT40-hTDP1 cell growth loss with CPT; chicken DT40 Tdp1-/-;hTDP1 cells + 20 nM CPT, ATP luminescence, 48 h; Potency, µM (doses to about 46.2 µM), inactives show top-dose activity change, negative = growth inhibition, most hits filed as inhibitors; 420,000 tested, 12% active; AID 686979; further: potency means the concentration at half of the fitted maximal effect; on the % scale 0 is the no-effect control and ±100 the full control effect; nearly all actives have a fitted effect of over 55% in size
#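 Cell growth measured by CellTiter-Glo luminescence after a minimum 48 h, 37 C compound exposure with 20 nM CPT in Tdp1-knockout DT40 cells stably expressing hTDP1, seeded 400/well; qHTS titration format.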
# S-ASM inh: blocks human secretory acid sphingomyelinase | Potency, µM (titrated, usually from 57.5 µM), for the others: top-dose activity change, negative = inhibition, usual class: inhibitors | P17405 | 340,000 tested, 0.006% active | placental ASM, HMU-PC fluorogenic substrate, 60 min; further: potency means the concentration at half of the fitted maximal effect
# Target sequence (P17405 47-631 limits assumed): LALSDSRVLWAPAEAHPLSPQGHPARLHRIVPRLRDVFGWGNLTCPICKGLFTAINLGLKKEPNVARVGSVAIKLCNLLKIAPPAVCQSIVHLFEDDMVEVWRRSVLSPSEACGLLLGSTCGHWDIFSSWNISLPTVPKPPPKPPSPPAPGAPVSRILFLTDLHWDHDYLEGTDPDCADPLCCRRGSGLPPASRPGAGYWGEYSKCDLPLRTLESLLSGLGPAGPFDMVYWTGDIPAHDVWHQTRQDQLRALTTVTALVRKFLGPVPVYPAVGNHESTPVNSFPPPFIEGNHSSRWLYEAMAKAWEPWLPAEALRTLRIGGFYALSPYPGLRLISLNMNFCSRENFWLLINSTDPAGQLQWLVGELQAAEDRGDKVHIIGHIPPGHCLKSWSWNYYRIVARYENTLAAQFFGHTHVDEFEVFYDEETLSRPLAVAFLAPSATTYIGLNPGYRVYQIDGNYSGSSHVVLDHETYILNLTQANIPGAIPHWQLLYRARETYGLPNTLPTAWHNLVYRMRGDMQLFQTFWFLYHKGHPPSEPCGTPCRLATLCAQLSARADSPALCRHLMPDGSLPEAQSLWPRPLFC
#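 Human placenta-derived ASM enzyme was preincubated with compound for 10 minutes at room temperature, then given fluorogenic substrate HMU-PC0 (9 uM final) for 60 minutes at 37 °C; a pH 10 stop preceded fluorescence reading at Ex 386/Em 447 nm.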
# HepG2 viability: counter-screen for TGF-b inhibitors: cytotoxicity in HepG2 cells; Potency, µM (top dose mostly 46.1 µM), inactives show at the top dose activity change, negative = cytotoxicity, usual class: cytotoxic; 410,000 tested, 0.76% active; AID 588856; HepG2 CAGA-GFP viability, ATP luminescence, 18 h; further: potency means the concentration at half of the fitted maximal effect
#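 CellTiter-Glo luminescence gave cytotoxicity after 18 hours at 37 degrees C. The cells were HepG2 CAGA-GFP in 1% FBS DMEM, stimulated with 500 pg/mL TGF-beta after compound addition. %Activity was normalised to no-cell wells (complete cell-killing) and DMSO (no toxicity), and curves were fitted and classified.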
# TGFb SMAD3 inh: TGF-b pathway inhibition. HepG2 CAGA-GFP TGF-b/SMAD3 reporter, GFP fluorescence, 18 h; TGF-beta stimulated, 500 pg/mL final. 410,000 tested, 1.2% active. Potency, µM (top dose mostly 46.1 µM), inactives show top-dose activity, negative = inhibition, most hits filed as inhibitors; further: potency means the concentration at half of the fitted maximal effect; on the % scale 0 is the no-effect control and ±100 the full control effect; nearly all actives have a fitted effect of over 65% in size
#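 TGF-beta reporter screen: HEPG2 CAGA-GFP, 1% FBS, 500 pg/mL TGF-beta final, 18 h; per-cell GFP summed per well; curves fitted and categorized by class.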
# * = called active by the depositor; i = inactive; ? = inconclusive; / = not tested or not shown; [ ] = another dose, or the depositor's remark. Unless noted, the call rests on the fitted dose curve; in most records, active means well fitted curve in the direction sought with a large enough effect; inconclusive means small, poorly fitted or top-dose-only effect, or another doubt; inactive means no such curve, though single readings can be large; an effect the other way counts as inactive or inconclusive.
SMILES,IL1B secr inh,TDP1 cell noCPT,DT40 TDP1 CPT,S-ASM inh,HepG2 viability,TGFb SMAD3 inh
O=C(NC1CCCCC1)c1ccc([N+](=O)[O-])o1,/,?,?,5%,-18%,?
Cc1ccc(C(C(=O)NCC2CCCO2)N(C(=O)c2snc(C(N)=O)c2N)c2ccccc2)o1 (stereo not given),-5,?,-28%,i,11%,-7%
CCCCN(CC)Cc1ccc(CNC(=O)Nc2ccccc2)o1,-10,10µM*,18µM*,3%,-20%,17%
COc1ccc(CNc2ncncc2-c2ccoc2)c(OC)c1,/,?,23µM*,/,/,/
C#CCn1c(=NC(=O)c2cccs2)sc2cccc(OCC)c21,43,21µM*,-25%,82%,-24%,-4%
Cc1ccc(Cc2c(C3CCCCC3)nc3c(C)cc(Br)cn23)cc1,37,-18%,?,/,/,/
CCOC(=O)/C=C1\CN(C(C)c2ccccc2)S(=O)(=O)c2ccccc21 (stereo not given),11,-26%,-29%,0%,4%,15%
COC(=O)[C@@]1(Cc2ccc(F)cc2)[C@H]2c3cc(C(=O)N(C)C)n(CCO)c3C[C@H]2CN1C(=O)c1ccccc1,-1,-25%,-8%,/,/,/
Cc1cccc(NCCC(=O)c2ccc([N+](=O)[O-])cc2)c1C,5,?,4.6µM*,-1%,-38%,?
Cc1nc2ccccc2c(=O)n1-c1ccc(NC(=O)c2cccc([N+](=O)[O-])c2)cc1,/,21µM*,18µM*,/,-13%,-11%
Cn1c(=O)c2cc(NC(=S)NCc3ccccc3F)ccc2n1Cc1ccccc1,-14,15µM*,16µM*,/,-38%,-21%
N#Cc1ccc2ccn(CC(=O)NCc3ccccc3)c2c1,0,18µM*,?,2%,-15%,11%
COc1ccccc1N(CC(=O)NC1CCCC1)S(=O)(=O)c1ccc(C)cc1,-9,-22%,-21%,4%,-6%,-11%
COc1ccc(C(=O)N2CCC3(CC2)CN(C(=O)Nc2ccccc2)C3)cc1,/,-11%,5%,/,/,/
COc1ccc(-n2nnc(-c3nsc(NC(=O)c4cccc(C)c4)n3)c2C)cc1OC,/,?,?,/,1%,-3%
COc1ccccc1/C=N\Nc1cn[nH]c(=O)c1Cl,0,?,7%,4%,-11%,-6%
O=C(/C=C/c1ccccc1Cl)N(Cc1ccccc1)C1CCS(=O)(=O)C1 (stereo not given),?,?,?,0%,-28%,-7%
Cc1ccc(S(=O)(=O)N(CC(=O)NC2CC3CCC2C3)c2ccccc2)cc1 (stereo not given),-6,?,?,/,-27%,-13%
O=c1cc(CN2CCN(Cc3ccccc3)CC2)c2cc(O)ccc2o1,24,?,?,1%,-25%,-15%
CC(C)(C)OC(=O)N(CCc1ccccc1)Cc1ccccc1OCc1cccc(NC(=O)C2CCCC2)c1,-2,?,21µM*,-6%,-14%,-13%
COc1cc([N+](=O)[O-])cc(/C=N/NC(=O)c2cncc(Br)c2)c1O,74,18µM*,4.6µM*,-3%,-96%,?
Cc1cccc(C(=O)NC(=O)Nc2ccc(-c3cc(C(F)(F)F)nn3-c3ccccc3)cc2)c1,/,?,-15%,/,-1%,-33%
CC(Oc1nc2c(c(=O)n(C)c(=O)n2C)n1C)C1CCCCC1 (stereo not given),0,16µM*,23µM*,-1%,0%,-3%
Cn1c(=O)c2cc(NC(=O)NCc3ccccc3)ccc2n1Cc1cccc(C(F)(F)F)c1,23,?,?,/,-26%,-11%
COc1cccc(CN2CC34CCC(CC3S2(=O)=O)O4)c1 (stereo not given),/,/,/,/,1%,-2%
SMILES,IL1B secr inh,TDP1 cell noCPT,DT40 TDP1 CPT,S-ASM inh,HepG2 viability,TGFb SMAD3 inh
COc1ccc(N(CC(=O)Nc2cccc(C(=O)O)c2)S(=O)(=O)c2c(C)noc2C)cc1,1,0%,-8%,-4%,-13%,0%
CC[N+](C)(C)CCN(Cc1ccc(Cl)cc1)c1ccccn1,-7,9.2µM*,18µM*,6%,-13%,5%
COc1ccc(/C=N/NC(=O)c2nc(-c3ccccc3)cc(-c3ccccc3)n2)cc1O,-82*,16µM*,13µM*,?,-14%,?
CC(=O)c1ccc(NC(=O)C2CCN(c3nnc(C)c4c(C)n(-c5ccccc5)nc34)CC2)cc1,/,21µM*,15µM*,/,-3%,?
CCCCN(c1nc2ccccc2nc1Cl)S(=O)(=O)c1ccc(C)cc1,8,9.2µM*,21µM*,-1%,-12%,?
O=C(O)c1cccc(NC2=C(n3nnc4ccccc43)C(=O)c3ccccc3C2=O)c1,29,-1%,-10%,0%,1%,-3%
Nc1nonc1-n1nnc(C(=O)N/N=C/c2cc(Br)ccc2O)c1CNc1ccccc1,69,8.2µM*,8.2µM*,?,-7%,-9%
CCCOc1ccc(CNC(=O)c2ccc(-n3c(C)cc4c3CCC(C)C4)cc2)cc1 (stereo not given),/,?,?,/,-38%,-8%
COc1cccc(COC(=O)C2CC(=O)N(Cc3ccc(C)cc3)C2)c1OC (stereo not given),13,1%,8%,3%,-20%,?
CN1CCN(c2ncncc2-c2ccccc2Cl)CC1,/,0%,8%,/,/,/
Cc1ccccc1OCCSc1nc2ccc(NC(=O)c3ccccc3)cc2s1,/,?,-70%,/,-22%,-19%
CC1(C)Cc2c(sc3c2c(N)nc(=S)n3Cc2ccc(Br)cc2)CO1,/,-11%,11%,-1%,-19%,-8%
CCC(CC)C(=O)Nc1nc(-c2ccc3c(c2)CCN3C(=O)C2CC2)c(C)s1,49,23µM*,?,-16%,-20%,-12%
CCOC(=O)C(O)(CC(=O)c1ccc(Cl)cc1)C(=O)OCC,?,-2%,6%,0%,9%,-10%
COC(=O)c1ccc(Cn2c(C)c(C(=O)NCc3ccc(C#N)cc3)sc2=O)o1,-17,-9%,-23%,/,0%,-10%
Cc1cc(C)cc(-n2ccnc2SCC(=O)Nc2ccc3c(c2)OCO3)c1,/,21µM*,?,/,-17%,-7%
CCOc1ccc(C2C(=O)N(C3CCCCC3)CC(=O)N2Cc2ccc(F)cc2)cc1OC (stereo not given),/,-23%,?,/,-7%,-4%
